In the library only some 8.7% were active in any assay of this set; here they are far more common.
12-LOX inh: blocks human arachidonate 12S-lipoxygenase. 580,000 compounds, 1.1% hits. Potency, µM (titrated, usually from 108 µM), for inactives: at the top dose activity change, negative = inhibition, hits mostly inhibitors. purified 12hLO, xylenol orange hydroperoxide absorbance. P18054; note: % is set by controls: 0 for no effect and ±100 for the full control effect
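Hydroperoxide product was detected by ferrous iron/xylenol orange as the 573 to 405 nm absorbance ratio. Arachidonic acid at 40 uM (final) was turned over for 30 min at room temperature by 150 nM human 12hLO, pH 7.0 Hepes buffer, after 15 min compound preincubation.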
G9a block: G9a (human) methyltransferase inhibition; Q96KQ7; G9a H3K9 monomethylation, AlphaScreen, 2 h; Potency, µM (titrated, usually from 102 µM), without a hit: at the top dose activity, negative = inhibition, actives largely listed as inhibitors; 350,000 compounds, 8.8% hits; AID 504332; note: % is set by controls: 0 for no effect and ±100 for the full control effect; nearly all actives have a fitted effect of over 75% in size
Target sequence (Q96KQ7 913-1193 limits assumed): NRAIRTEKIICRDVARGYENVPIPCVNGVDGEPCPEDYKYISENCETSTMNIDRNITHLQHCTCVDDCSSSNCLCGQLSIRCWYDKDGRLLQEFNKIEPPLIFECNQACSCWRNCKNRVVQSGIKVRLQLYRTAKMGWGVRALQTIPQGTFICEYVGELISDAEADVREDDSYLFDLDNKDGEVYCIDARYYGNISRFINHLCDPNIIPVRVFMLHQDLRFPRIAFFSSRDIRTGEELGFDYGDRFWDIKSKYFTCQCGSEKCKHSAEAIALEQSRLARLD
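Signal arises when biotinylated H3K9 peptide, once monomethylated, bridges streptavidin donor and antibody-captured acceptor beads. Enzyme at 20 nM was preincubated 15 min with test compounds; peptide 500 nM and SAM 20 uM then reacted for 2 h.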
BAZ2B inh: inhibitors of human BAZ2B bromodomain | Potency, µM (titrated, usually from 114 µM), inactives show at the top dose activity change, negative = inhibition, usual class: inhibitors | AlphaScreen BAZ2B-H3K14Ac peptide displacement | AID 504333 | 360,000 compounds, 4.4% hits | Q9UIF8; note: % is set by controls: 0 for no effect and ±100 for the full control effect; nearly all actives have a fitted effect of over 60% in size
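Multi-concentration screen (max 110 uM) measuring displacement of acetylated histone H3 peptide from BAZ2B by AlphaScreen, using 50 nM protein, 50 nM peptide and 10 ug/mL streptavidin donor plus Ni-chelate acceptor beads.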
JMJD2A Tudor inh: JMJD2A Tudor domain (human) inhibition; O75164; AlphaScreen JMJD2A-Tudor / H3K4me3 peptide binding; Potency, µM (top dose mostly 114 µM), without a hit: top-dose activity change, negative = inhibition, actives largely listed as inhibitors; 390,000 compounds, 4.4% hits; AID 504339; note: % is set by controls: 0 for no effect and ±100 for the full control effect; nearly all actives have a fitted effect of over 50% in size
Sfp PPTase inh: inhibitors of Bacillus subtilis Sfp phosphopantetheinyl transferase; Q9F4F7; Biochemical Sfp PPTase activity, qHTS; Potency, µM, for the others: largest response in the series, negative = inhibition, usual class: inhibitors; 310,000 compounds, 3.5% hits;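 note: the enzyme is Sfp with the accession as filed and its product quenches rhodamine fluorescence; 0% = enzyme reaction without inhibitor and -100% = no enzyme wells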
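Fluorescence-quenching assay: 15 nM Sfp-PPTase preincubated 15 min at room temperature with compound, then 5 uM rhodamine-CoA and 12.5 uM BHQ-2-labelled YbbR peptide added. Fluorescence (ex 525/em 598 nm) read at start and after 30 min; difference gives rate.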
HP1b binding inh: blocks HP1-beta chromodomain binding to methylated histone tails; P83916; AlphaScreen HP1-beta / biotin-H3K9me3 peptide binding; Potency, µM (highest dose often 114 µM), without a hit: at the highest dose activity change, negative = inhibition, usual class: inhibitors; 390,000 compounds, 0.56% hits; note: nearly all actives have a fitted effect of over 70% in size
Target sequence (P83916 whole entry, looked up): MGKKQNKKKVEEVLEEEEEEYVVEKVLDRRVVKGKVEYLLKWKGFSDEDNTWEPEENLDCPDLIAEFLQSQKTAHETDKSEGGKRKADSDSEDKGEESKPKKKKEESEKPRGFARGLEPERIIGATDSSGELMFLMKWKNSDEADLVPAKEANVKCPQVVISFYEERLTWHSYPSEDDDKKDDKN
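AlphaScreen: HP1-beta (50 nM) preformed 30 min with biotin-H3(1-18)K9me3 peptide (50 nM) in PBS pH 7.4, 0.01% Tween-20. Compound added for 30 min at RT, then streptavidin donor/nickel chelate acceptor beads (10 ug/mL) for 30 min.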
The depositor's hits bear a star; ? = inconclusive; / = no result shown; ! = not confirmed by another sample; [ ] = another dose, or the depositor's remark. Calls come from the whole dose curve; as a rule, active = well fitted curve in the direction sought with a large enough effect; inconclusive = small, poorly fitted or top-dose-only effect, or another doubt; inactive = no such curve, though single readings can be large; an effect the other way counts as inactive or inconclusive. Potency is the fitted concentration of half-maximal effect.

SMILES | 12-LOX inh | G9a block | BAZ2B inh | JMJD2A Tudor inh | Sfp PPTase inh | HP1b binding inh
COc1cc(/C=C2\SC(c3ccc(C)cc3)=NC2=O)cc(OC)c1O | ? | ? | 35.5µM* | 56.2µM* | 11.2µM* | 12.6µM*
C=CCn1c(SCc2coc(-c3ccc(F)cc3)n2)nnc1C1CCS(=O)(=O)C1 (stereo unspecified) | -5.1% | / | / | / | / | /
COc1ccc2[nH]c(=O)c(CNc3ccc(C)cc3C)cc2c1 | -26.5% | 20µM* | -23.4% | -32.1% | 44.7µM* | -16.8%
Cc1ccc(S(=O)(=O)N(C)C2CCOc3ccccc32)cc1 (stereo unspecified) | -16.5%[176 µM] | / | / | / | / | /
CN(C)S(=O)(=O)c1ccc(S(=O)(=O)N(CC(=O)Nc2ccccc2)CC2CCCO2)cc1 (stereo unspecified) | -0.1% | 31.6µM* | -5.0% | -5.3% | -2.1% | 21.4%
O=[N+]([O-])c1ccccc1CN1CCN(S(=O)(=O)Cc2ccccc2)CC1 | ? | / | 44.7µM* | 0.794µM* | ? | ?
Cc1cc(C)n(-c2nnc3c4ccccc4n(C)c3n2)n1 | ? | 1.2% | 11.2µM* | 79.4µM* | 8.6% | 41.4%
COc1cccc(C2c3cc4c(cc3OC(N3CCOCC3)C2C)OCO4)c1O (stereo unspecified) | 31.6µM* | / | / | 39.8µM* | / | ?
CC(Nc1ccc(F)cc1)=[N+](C)CCNS(=O)(=O)c1ccc(Cl)cc1 | ? | 22.4µM* | 50.1µM* | 20µM* | -24.6% | ?
Nc1nc(SCC(=O)N2N=C3/C(=C/c4ccco4)CCCC3C2c2ccco2)n[nH]1 (stereo unspecified) | 1.8% | ? | 50.1µM* | -32.9% | -12.4% | -8.0%
CCSc1ccccc1C(=O)NCc1ccco1 | -3.8% | 10µM* | -0.1% | -23.0% | 14.5% | 4.8%
COc1ccccc1N1CCN(C(CNC(=O)C(=O)NCCc2ccccc2)c2cccnc2)CC1 (stereo unspecified) | 2.0% | 5.62µM* | 39.8µM* | 11.2µM* | / | 20µM*
O=C(Nc1ccc([C@@H](O)[C@H]2COCC(=O)N2Cc2ccc(F)cc2)cc1)C1CCC1 | 31.1%[176 µM] | / | / | / | / | /
CCNS(=O)(=O)c1ccc(NC(=O)Cc2ccc(F)cc2)cc1 | 0.1% | 10.0%[12.7 µM] | 1.3% | -4.3% | 15.2% | 37.7%
Cc1cc(C)c2c(c1)/C(=N/Nc1ccc(S(N)(=O)=O)cc1[N+](=O)[O-])CCC2 | 58.4% | 39.8µM* | -31.6% | -15.5% | 5.8% | 13.6%[57 µM]
CC1(C)CN=c2s/c(=C\c3ccc(Cl)cc3)c(=O)n2C1 | ? | 70.8µM* | ? | -9.6% | -8.0% | 13.5%
Cn1nc(C(=O)N2CCCC2)c2ccccc2c1=O | -18.5% | -5.4%[59 µM] | 4.4% | -14.1% | 20.5% | 8.4%
CCC(C(=O)Nc1nnc(CC2CCCC2)s1)c1ccccc1 (stereo unspecified) | 78.8% | / | / | / | / | /
C#CCOCCOCCOCCNc1nc(N2CCOCC2)nc(N2CCN(C(=O)[C@H](CO)n3cc([C@@H](N)C(C)C)nn3)CC2)n1 | -0.4% | / | / | -11.3% | / | 36.6%
O=C(N/N=C/c1ccc(O)c(O)c1)c1ccc(-n2cnnn2)cc1 | ? | ? | 50.1µM* | ? | / | -12.2%
CC(C)(C)C1=CC(=O)C(N2CCOCC2)=CC1=O | ? | ? | 50.1µM* | -34.3% | -16.2% | ?
O=C(COc1cccc2cccnc12)N/N=C/c1ccccc1O | 11.6% | / | -34.5% | -33.4% | -3.4% | 97.0%
O=C(N/N=C/c1ccccn1)c1cc(-c2ccccc2Cl)n[nH]1 | 1.1% | 68.3%[59 µM] | 56.2µM* | -34.4% | 7.2% | 29.7%
O=C(Nc1ccc(S(=O)(=O)Nc2ccccn2)cc1)c1cccc(Cl)c1 | ? | 25.1µM* | -14.2% | -14.1% | -3.1% | -6.6%
CN(Cc1ccccc1)C(=S)Nc1ccc(OC(F)F)cc1 | -4.3% | -9.6%[59 µM] | 7.9% | 2.8% | 4.8% | 33.4%
SMILES | 12-LOX inh | G9a block | BAZ2B inh | JMJD2A Tudor inh | Sfp PPTase inh | HP1b binding inh
CCOC(=O)c1c(NC(=O)OC)sc2c1CCC2 | -22.4% | -8.8%[59 µM] | -2.5% | 12.6% | 31.6µM* | 14.1%
Cc1ccc(C(=O)NC(C)c2nc(-c3ccc(Cl)cc3)no2)cc1 (stereo unspecified) | 44.2% | / | / | / | / | /
O=C(CN1CCN(C(=O)c2cc(-c3ccccc3Cl)n[nH]2)CC1)N1CCCCC1 | 0.5% | / | / | / | / | /
COc1ccc(NC(=O)COc2ccc(-c3nn(C)c(=O)c4ccccc34)cc2)cc1 | ? | 2.7% | -8.7% | 44.7µM*! | 17.5% | -6.3%
C=CCn1c(N2CCCCC2)nc2c1c(=O)[nH]c(=O)n2C | 1.5% | / | / | / | / | /
O=C(C[C@@H]1CCNC[C@@H]1Cc1cc(-c2ccccc2)on1)N1CCC(Cc2ccccc2)CC1 | 2.5% | / | / | / | / | /
COCCN1C(=O)C(CC(=O)NCCCn2cccn2)=C2CCCCC21 (stereo unspecified) | 34.8% | / | / | / | / | /
COC(=O)CN1CCC(=O)c2ccccc2S1(=O)=O | / | / | / | -5.5% | 23.9% | 32.2%
Clc1cccc(C2=NC(c3cccs3)=Nc3ccc(Br)cc3N2)c1 | -16.4% | -24.6%[59 µM] | -38.5% | ? | / | ?
CC(C(=O)N1c2ccccc2CC1C)N1CCN(S(=O)(=O)c2ccccc2F)CC1 (stereo unspecified) | ? | ? | 28.2µM* | 3.55µM* | / | ?
COc1ccc(N2CCN(Cc3cc4c(cc3Br)OCCO4)CC2)cc1 | 0.0% | 28.2µM* | 12.6µM* | 22.4µM* | -7.3% | ?
Cn1c(=O)c2nc(SCC(=O)NCc3ccc(F)cc3)n(C)c2n(C)c1=O | 2.2% | / | / | / | / | /
CN(CC(=O)NC(N)=O)Cc1ccc(F)cc1F | -7.6% | / | / | / | / | /
CC(C)CC(NC(=O)C1CC1)C(=O)N(C)C (stereo unspecified) | -11.8% | / | / | / | / | /
O=C(C#Cc1ccccc1)c1ccco1 | -15.2% | 39.8µM* | 1.6% | -5.3% | ? | 53.9%
O=C(NC1CCCC1)C(c1cccnc1)N(C(=O)c1csnn1)C1CCCC1 (stereo unspecified) | 13.0% | 2.2%[59 µM] | 0.3% | -11.0% | 12.2% | 22.0%
COc1ccc(OC)c(Nc2nc(-c3c(C)nc4ncccn34)cs2)c1 | ? | 28.2µM* | ? | ? | ? | -0.4%
CC1=CC(C)(C)Nc2ccc(OC(=O)C(C)N3C(=O)c4ccccc4C3=O)cc21 (stereo unspecified) | 0.0% | 10µM* | 22.4µM* | ? | 3.1% | ?
CCOC(=O)c1[nH]c2ccc(F)cc2c1NC(=O)CCN1CCOCC1 | -16.8% | -35.5% | -12.2% | -2.0% | -0.9% | 5.3%
CC1(C)CC(=O)C(C=Nc2cccnc2)=C(O)C1 | -10.8% | 8.9%[2.33 µM] | 0.7% | 3.8% | -13.6% | 14.5%
COc1ccc(-c2nc(SCc3ccccc3)n(C(C)=O)n2)cc1 | 28.9% | / | / | / | / | /
Cc1[nH]c(=S)sc1Cc1cccc(C(F)(F)F)c1 | 25.1µM* | / | / | / | / | /
COC(=O)C1CCN(C(=O)CC[C@H]2CNC(=O)[C@@H]3[C@@H](CCN3C(C)C)N2C)CC1 | 1.4%[176 µM] | / | / | / | / | /
